Calls of active or inactive are those of the source. Unless noted, how the calls were made is not given here.

The nature of assay [1]: circadian clock period modulators, cell-based, LOPAC library, luminescence reporter (AID 2774).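 Further: values are relative to mean of DMSO wells on each plate.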 To be noted: circadian reporter cells, at 7 µM, actives lie on both sides.
For assay [2], the system named is Aerobactin synthetase IucA (Klebsiella pneumoniae). The experiment in a line: IucA aerobactin synthetase inhibitors, biochemical, Tocris library, absorbance (AID 1345561).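 Further: 100% = enzyme without compound and 0% = no enzyme.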 The following applies: purified IucA enzyme assay, absorbance (OD) read-out; stronger effect = lower value;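 tested at 8 µM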.
Assay [3] can be described thus: sensitizers of A549 cells to miR-34 induction, primary screen, imaging, A549 dox-inducible miR-34, nuclei and caspase counts (AID 1347080;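 active means compounds whose cell count with miR-34 switched on is under 0.7 times the count with it off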). To be noted: A549 miR-34 inducible, Hoechst nuclei count, 48 h.
Assay [4] is described as follows: viability rescue of complex I mutant cybrids, primary screen, cell-based, galactose medium, ATP luminescence (AID 1645843;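 active means z-score of at least 1.8 in each of two replicates, scored against plate mean and spread of sample wells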;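 further: positive z means more ATP and so rescue of galactose-driven cybrid death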). The following applies: complex I mutant cybrid cells, 72 h, stronger effect = higher value.

The remaining activity is the signal under treatment as a percentage of the control signal. Take `COC(=O)c1c(-c2cc(OC)c(OC)c(OC)c2)c2ccnc(OCc3ncccn3)c2c(=O)n1Cc1ccnc(C)c1`: in assay [1], the period change is 0.03 h (inactive). Moreover, the remaining activity in assay [2] was 117% (inactive). In addition, the fold change in assay [3] (stronger effect = lower value, cell number ratio, induced over uninduced) is 0.972 (inactive); in assay [3] (measured here: relative caspase fold change +Dox/-Dox), 0.845. The cell count in assay [3] (measured here: total cells with miR-34 induction, stronger effect = lower value) was found to be 8000; in assay [3] (measured here: total cells without miR-34 induction), 8240. In addition, in assay [4], the z-score was -0.06 (inactive).
